{"source": "PubChem BioAssay AID2672", "about": "(National Center for Advancing Translational Sciences (NCATS), 2010)", "note": "Results filed as inconclusive are left out. A call without a number means that no potency is given here. Active and inactive are the calls of the source. Calls come from the whole dose curve; as a rule, active = well fitted curve in the direction sought with a large enough effect; inconclusive = small, poorly fitted or top-dose-only effect, or another doubt; inactive = no such curve, though single readings can be large or run the other way."}
{"test": "qHTS Assay Multiplex Screening to Identify Dual Action Probes in a Cell Model of Huntington: Cytoprotection in HTT Q25 expressing cells (ATP)", "details": "PC12 HTT-Q25 inducible, ATP luminescence, 40 h; series mostly up to 46.1 µM", "text": "NIH Chemical Genomics Center [NCGC] NIH Molecular Libraries Probe Production centers Network [MLPCN] MLPCN Grant: MH084839-01A1 Assay Submitter (PI): Wei Zheng NCGC Assay Overview: Huntington's disease is a neurodegenerative disorder caused by a trinucleotide repeat expansion in Exon 1 of the Huntingtin gene. The CAG trinucleotide encodes glutamine and polyglutamine expansions cause cell death in selective areas of the brain. Huntington polyglutamine repeats have the tendency to form aggregates which are observable in later stages of the disease. The exact nature of the aggregates, whether toxic, protective, or insignificant, is unclear. A stable PC12 cell line containing a gene fusion of Exon 1 of the Huntingtin gene linked to GFP under the control of the inducible ecdysone promoter were used as the cell-based model of Huntington Disease for high throughput screening. Exon 1 of the Huntingtin gene contained an expansion of 103 polyglutamines (Q103) which, when expressed, caused cell death and distinct, bright GFP aggregates. The amount of cell death and the size and intensity of GFP aggregates increased over time and induction level. The cell death were quantified with a measurement of ATP content in the cells. A maximal 40-50% of cell death was observed when the Huntington gene was induced in this cell line. We optimized this assay in a homogeneous 1536 well format. A quantitative high throughput screen (qHTS) was conducted on the PC12 cells which were induced to express the toxic fusion construct. Small molecules which prevented cell death were identified by using a luminescent ATP quantification method (Perkin Elmer's ATPlite). To characterize compound effects on a different form of the HTT protein, PC12 cells stably containing a construct with an ecdysone inducible promoter expressing GFP fused to the exon 1 of HTTQ25 (Huntington protein which containing a 25 ployglutamine expansion) were used. Less cytoxicity occurs upon induction of HTTQ25.\nPC12 cells stably containing a construct with an ecdysone inducible promoter expressing GFP fused to the exon 1 of HTTQ25 (Huntington protein which containing a 25 ployglutamine expansion) were used. NCGC Assay Protocol Summary: Sequence, Parameter, Description 1, Reagent, 5 uL 1500 cells/well 1536 TC treated White clear bottom plate 2, Compound, 23 nL Tebufenozide inducer (100 nM final) to all columns 3, Compound, 23 nL 40 uM to 0.5 nM Libraries 4, Time, 40 hours at 37C 5, Reagent, 5 ul ATPLite cell death assay reagent 6, Detector, 4 sec integration with a Viewlux Luminescent Media consisted of phenol red free DMEM + 5% equine serum (Hyclone # SH30072.03 ), 5% supplemented Bovine Calf Serum (Hyclone # SH30074.03 ), 1x pen/strep, no G418"}
{"smiles": "CC(=O)c1ccc(-c2csc3ncnc(Sc4nnnn4C)c23)cc1", "Potency": "inactive"}
{"smiles": "Cn1nnnc1Sc1ncnc2scc(-c3cc4ccccc4o3)c12", "Potency": "inactive"}
{"smiles": "Cn1nnnc1Sc1ncnc2scc(-c3ccc(C(F)(F)F)cc3)c12", "Potency": "inactive"}
{"smiles": "Cn1nnnc1Sc1ncnc2scc(-c3ccc([N+](=O)[O-])cc3)c12", "Potency": "inactive"}
{"smiles": "Cn1nnnc1Sc1ncnc2scc(-c3ccccc3)c12", "Potency": "inactive"}
{"smiles": "Cn1nnnc1Sc1ncnc2scc(-c3ccc(Cl)cc3)c12", "Potency": "inactive"}
{"smiles": "Cn1nnnc1Sc1ncnc2scc(-c3ccccc3C(F)(F)F)c12", "Potency": "inactive"}
{"smiles": "Cc1cccc(-c2csc3ncnc(Sc4nnnn4C)c23)c1", "Potency": "inactive"}
{"smiles": "Cn1nnnc1Sc1ncnc2scc(-c3ccccc3Br)c12", "Potency": "inactive"}
{"smiles": "Cn1nnnc1Sc1ncnc2scc(-c3cccc(F)c3)c12", "Potency": "inactive"}
{"smiles": "COc1ccccc1-c1csc2ncnc(Sc3nnnn3C)c12", "Potency": "inactive"}
{"smiles": "COc1ccc(-c2csc3ncnc(Sc4nnnn4C)c23)cc1", "Potency": "inactive"}
{"smiles": "Cn1nnnc1Sc1ncnc2scc(-c3cccc(N)c3)c12", "Potency": "inactive"}
{"smiles": "CC(=O)c1ccccc1-c1csc2ncnc(Sc3nnnn3C)c12", "Potency": "inactive"}
{"smiles": "Cn1nnnc1Sc1ncnc2scc(-c3cccc(C#N)c3)c12", "Potency": "inactive"}
{"smiles": "Cn1nnnc1Sc1ncnc2scc(-c3ccc(-c4ccccc4)cc3)c12", "Potency": "inactive"}
{"smiles": "Cn1nnnc1Sc1ncnc2scc(-c3ccsc3)c12", "Potency": "10 µM (active)"}
{"smiles": "Cn1nnnc1Sc1ncnc2scc(-c3ccc(F)cc3)c12", "Potency": "inactive"}
{"smiles": "Cn1nnnc1Sc1ncnc2scc(-c3ccc(N)cc3)c12", "Potency": "inactive"}
{"smiles": "COc1cccc(-c2csc3ncnc(Sc4nnnn4C)c23)c1", "Potency": "31.6 µM (active)"}
{"smiles": "Cn1nnnc1Sc1ncnc2scc(-c3cccc(Cl)c3)c12", "Potency": "inactive"}
{"smiles": "Cn1nnnc1Sc1ncnc2scc(-c3ccc(Br)cc3)c12", "Potency": "inactive"}
{"smiles": "Cn1nnnc1Sc1ncnc2scc(-c3ccccc3[N+](=O)[O-])c12", "Potency": "inactive"}
{"smiles": "Cn1nnnc1Sc1ncnc2scc(-c3cccc4c3sc3ccccc34)c12", "Potency": "inactive"}
{"smiles": "Cn1nnnc1Sc1ncnc2scc(-c3cccc(Br)c3)c12", "Potency": "inactive"}
{"smiles": "Cn1nnnc1Sc1ncnc2scc(-c3ccc(C(=O)OC(C)(C)C)cc3)c12", "Potency": "inactive"}
{"smiles": "Cc1ccccc1-c1csc2ncnc(Sc3nnnn3C)c12", "Potency": "inactive"}
{"smiles": "Cn1nnnc1Sc1ncnc2scc(-c3cccc(C(F)(F)F)c3)c12", "Potency": "inactive"}
{"smiles": "Cn1nnnc1Sc1ncnc2scc(-c3cccs3)c12", "Potency": "inactive"}
{"smiles": "Cn1nnnc1Sc1ncnc2scc(-c3ccc(S(C)(=O)=O)cc3)c12", "Potency": "inactive"}
